Screening results: PubChem BioAssay, The Scripps Research Institute Molecular Screening Center
Shown are actives, neighbours in structure and some others; about 4.5% of the full set was active somewhere.
ssDAF-12 act – S. stercoralis DAF-12 nuclear receptor activators, primary screen, cell-based, luminescence, HEK293, GRIP1 co-expression, lit1-tk-luc; HEK293 ssDAF-12/GRIP1 lit1-tk-luc reporter; % of 3 µM dafachronic acid response; Nuclear hormone receptor DAF-12 (Strongyloides stercoralis); activation, % at 6.8 µM; 1% of 370,000 active;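 active means activation above the mean over all tested compounds plus 3 SD, cut at about 0.9% in these data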;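 further: 0% = DMSO-only wells and 100% = 3 µM delta7-dafachronic acid wells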
hcDAF12 agonist – H. contortus DAF-12 nuclear receptor activators, primary screen, cell-based, luminescence, HEK293, lit1-tk-luc reporter; AID 652067, 2013; HEK293 hcDAF-12 lit1-tk-luc reporter; 0% DMSO, 100% Δ7-dafachronic acid; 1.4% of 370,000 active; activation, % at 6.8 µM;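 active means activation above the mean of all tested compounds plus 3 SD, cut at about 5.5% in these data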;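 further: 100% = response to 3 µM Δ7-dafachronic acid high control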
DAX1 inh-1 – DAX1 (NR0B1) inhibitors on StAR promoter, primary screen, cell-based, luminescence, SF-1 (NR5A1), full-length DAX-1. HEK293T StAR-luciferase reporter, SF-1/DAX-1 repression relief. inhibition, % at 6.8 µM. 1.1% of 370,000 active;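 active means inhibition above the mean over all tested compounds plus 3 SD, cut at about 3.6% in these data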;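 further: 0% = DAX-1 cells with DMSO and 100% = cells lacking DAX-1 with DMSO; higher inhibition means more luminescence from relief of DAX-1 repression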
FXN GAA850 act – FXN promoter activators, primary screen, cell-based, luciferase luminescence, HEK293 lucGAA850; 0.56% of 360,000 active; AID 540364, 2011; activation, % at 6 µM; HEK293 lucGAA850 FXN promoter luciferase reporter, 24 h; percent of 10 µM SAHA response;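 active means activation above the average of all compounds screened plus 3 SD, cutoff fixed separately per campaign, cut at about 7.5% in these data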;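 further: 0% = DMSO wells and 100% = 10 µM SAHA wells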
DAX1 inh-2 – DAX1 (NR0B1) inhibitors, primary screen, cell-based, HEK293, Gal4-DAX1, luciferase luminescence. inhibition, % at 6.75 µM. HEK293 Gal4-DAX1 luciferase reporter. 0.99% of 340,000 active. Nuclear receptor subfamily 0 group B member 1 (Homo sapiens), P51843;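 active means inhibition above the mean over all tested compounds plus 3 SD, cut at about 4.2% in these data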;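 further: 0% = DAX1-transfected cells with DMSO and 100% = empty-vector control cells with DMSO; inhibition shows as a rise in luminescence from relieved DAX1 repression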
Target sequence (P51843 207-470 limits assumed): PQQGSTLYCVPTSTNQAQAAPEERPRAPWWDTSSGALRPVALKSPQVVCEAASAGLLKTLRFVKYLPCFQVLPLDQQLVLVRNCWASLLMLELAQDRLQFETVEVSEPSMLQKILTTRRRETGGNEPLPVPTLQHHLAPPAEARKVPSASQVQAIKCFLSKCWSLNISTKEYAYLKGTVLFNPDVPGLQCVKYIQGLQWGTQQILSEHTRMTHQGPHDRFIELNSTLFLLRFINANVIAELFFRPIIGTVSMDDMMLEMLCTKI
hgDAF-12 ag – H. glycines DAF-12 receptor agonists, primary screen, cell-based, luminescence, HEK293, GAL4 fusion, UAS-luciferase. activation, % at 6.8 µM. HEK293 GAL4-hgDAF12 UAS-luciferase reporter, agonist luminescence; normalized to butyrate control. Nuclear hormone receptor DAF-12 (Heterodera glycines), GAL4 fusion. AID 687014, 2013. 1.8% of 370,000 active;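 active means activation above a cutoff set at the mean of all screened compounds plus 3 SD, cut at about 10% in these data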;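 further: 0% = DMSO wells and 100% = sodium butyrate wells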
DAX1 conf – DAX1 (NR0B1) inhibitors relieving SF-1 repression, confirmation, cell-based, luminescence, HEK293T, full-length DAX-1, SF-1 activated StAR promoter; 87% of 2,400 active; HEK293T StAR-promoter luciferase reporter, SF-1/DAX-1 repression; shares compounds with DAX1 inh-1; inhibition, % at 6.8 µM;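 active means inhibition above the average of every tested compound plus 3 SD, cut at about 3.8% in these data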;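 further: 0% = DAX-1 cells with DMSO and 100% = no DAX-1 control cells with DMSO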
SF1 mutant ctr – StAR reporter signal changes without DAX1, counter-screen for DAX1 inhibitor project, cell-based, luminescence, AF-2 mutant SF-1, transactivation; inhibition, % at 6.8 µM; 78% of 2,400 active; HEK293 StAR-luciferase, SF-1 AF2 mutant; AID 652136, 2013; shares compounds with DAX1 inh-1;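 active means inhibition above the mean of all tested compounds plus 3 SD, cut at about 3% in these data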;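 further: 0% = DAX-1 transfected cells with DMSO and 100% = cells without DAX-1 with DMSO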
LXRb hcDAF ctr – LXR agonists, Gal4 luciferase reporter, confirmation, counter-screen for hcDAF-12 agonist project, cell-based, luminescence, HEK293, H. contortus campaign. activation, % at 6.8 µM. shares compounds with hcDAF12 agonist. HEK293 Gal4-LXR tk-luc reporter, 24 h; normalized: DMSO 0%, positive control 100%. AID 743027, 2013. 3,400 tested, under 10 active;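 active means mean percent activation of the reporter above a cutoff set as the average over tested compounds plus their standard deviation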
Target sequence (P55055 whole entry, looked up, the tested form may be a part): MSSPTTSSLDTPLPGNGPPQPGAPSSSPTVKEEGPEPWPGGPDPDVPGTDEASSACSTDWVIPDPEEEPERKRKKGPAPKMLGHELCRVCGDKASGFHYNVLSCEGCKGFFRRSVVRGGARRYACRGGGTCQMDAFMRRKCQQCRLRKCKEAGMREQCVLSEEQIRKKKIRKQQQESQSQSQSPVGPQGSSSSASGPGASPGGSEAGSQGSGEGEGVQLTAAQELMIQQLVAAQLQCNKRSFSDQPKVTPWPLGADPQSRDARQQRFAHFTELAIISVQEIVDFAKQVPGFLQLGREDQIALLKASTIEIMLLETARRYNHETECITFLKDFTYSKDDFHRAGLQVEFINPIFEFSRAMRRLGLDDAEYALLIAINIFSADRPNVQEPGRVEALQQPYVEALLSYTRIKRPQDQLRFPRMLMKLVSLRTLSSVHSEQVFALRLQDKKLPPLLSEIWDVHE
hcDAF12 conf – H. contortus DAF-12 receptor agonists, confirmation, cell-based, luminescence, HEK293, lit1-tk-luc, triplicate. shares compounds with hcDAF12 agonist. HEK293 hcDAF-12 lit1-tk-luc reporter; % of Δ7-dafachronic acid response. activation, % at 6.8 µM. 61% of 3,400 active;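 active means mean activation across triplicate tests above the threshold derived from the earlier primary screen, cut at about 5.5% in these data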;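 further: 0% = DMSO only wells and 100% = 3 µM Δ7-dafachronic acid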
* = called active by the depositor; / = no result shown.

SMILES	ssDAF-12 act	hcDAF12 agonist	DAX1 inh-1	FXN GAA850 act	DAX1 inh-2	hgDAF-12 ag	DAX1 conf	SF1 mutant ctr	LXRb hcDAF ctr	hcDAF12 conf
Cc1ccc2nc(-c3ccccn3)c(N)n2c1	0.8	5.1	5.4*	/	/	10.7*	15.3*	6.8*	/	/
CCOc1ccccc1CN1CCNC(=O)C1CC(=O)N(C)CCC1CCOCC1 (configuration not stated)	-1.0	1.0	-0.3	0.3	1.8	-1.5	/	/	/	/
COc1ccc(S[C@]2(C(=O)N(C)C)CC(=O)N(C(=O)c3ccccc3)[C@@H]2c2ccc(OC)cc2)cc1	-1.0	-1.0	-1.9	/	/	-2.7	/	/	/	/
CCOC(=O)c1ccc(NC(=O)c2nn(CC)cc2Br)cc1	-1.5	-2.2	1.2	3.0	1.6	2.5	/	/	/	/
COCC1CCN(C(=O)c2cc(COc3ccc(OC)c4ccccc34)on2)C1 (configuration not stated)	0.8	8.1*	5.6*	4.1	2.1	10.7*	5.4*	5.1*	0.7	7.7*
COc1ccc(CCN2CCCC(CN(C)C(=O)c3ccoc3)C2)cc1 (configuration not stated)	-0.5	7.2*	10.0*	7.3	0.4	12.6*	8.8*	5.5*	0.4	1.7
CCCNC(=S)N1CCC(C(=O)c2ccc(F)cc2)CC1	-1.0	-2.8	0.0	0.2	0.0	-1.3	/	/	/	/
COc1ccc(OC)c(S(=O)(=O)N(CCc2ccc(OC)c(OC)c2)Cc2cccs2)c1	-1.9	-2.5	-2.1	/	/	-2.5	/	/	/	/
Clc1ccc(-c2nnc(SCc3ccon3)o2)c(Cl)c1	0.6	6.2*	7.2*	4.8	1.3	16.1*	11.0*	5.4*	/	/
N#Cc1cccc(-n2cc(COC(=O)NCCc3ccccc3)nn2)c1	-0.4	-0.1	0.2	/	/	1.6	/	/	/	/
N/C(=N\OC(=O)c1cccc(F)c1)c1ccccn1	0.4	8.2*	10.6*	-3.0	-1.1	8.6	11.5*	5.2*	1.0	4.9
COc1ccc(-c2cn3c4c(sc3n2)CCCC4)cc1	1.3*	17.4*	5.1*	1.7	-1.4	13.1*	11.7*	7.9*	1.8	20.4*
COc1ccc2[nH]c3c(c2c1)CCN[C@]31C(=O)Nc2ccccc21	-0.1	0.0	-1.1	/	/	2.5	/	/	/	/
COc1ccc(CN2C(=O)c3ccnn3CC2(C)c2nnnn2-c2c(C)cccc2C)cc1 (configuration not stated)	-1.1	-0.1	0.2	/	/	2.0	/	/	/	/
O=C1C(=C2CCc3ccccc32)Cc2ccccc21	2.3*	15.0*	7.1*	3.3	/	21.5*	16.3*	9.0*	2.0	21.2*
COc1ccc(OCCSc2ncccn2)cc1	-0.6	6.9*	4.8*	4.6	2.0	12.3*	11.2*	7.8*	1.1	6.6*
Cc1cccc(OCC(=O)Nc2nccs2)c1C	0.6	8.6*	12.2*	0.2	1.9	12.0*	13.4*	8.0*	1.2	6.4*
CCCCc1nc2cc(C(=O)N(C)C3CCOCC3)ccc2o1	0.6	7.6*	4.6*	2.6	0.9	9.7	5.5*	6.8*	0.3	2.7
COC(=O)[C@H](CC(C)C)N(Cc1cn(Cc2ccc(C)cc2)nn1)S(=O)(=O)c1ccc(F)cc1Br	-1.1	-4.0	-1.8	/	/	-0.7	/	/	/	/
CCN1CCCCC(NC(=O)COCc2ccccc2)C1=O (configuration not stated)	-1.2	-2.4	-0.9	/	/	-1.8	/	/	/	/
O=C(Nc1nc(-c2ccc(Cl)s2)cs1)c1cccs1	-1.0	1.6	0.3	5.7	-0.5	10.0	/	/	/	/
Nc1c(C(=O)N2CCCCC2)sc(=S)n1-c1ccccc1	-1.4	-1.0	0.3	-1.5	1.6	-1.0	/	/	/	/
CN(C(=O)CNC(=O)c1ccccc1OCC(=O)Nc1ccc(Br)cc1)c1ccccc1	-2.0	-2.9	-3.3	/	/	1.2	/	/	/	/
CCn1c2ccccc2c2cc(NC(=O)COC(=O)c3ccc(F)cc3Cl)ccc21	-1.1	-1.7	0.9	/	/	2.5	/	/	/	/
COCCNc1ncnc2c1cnn2-c1ccc(Cl)cc1	-0.1	6.9*	4.9*	4.2	1.9	11.6*	11.0*	6.4*	1.6	4.9
COc1cc(/C=N/NC(=O)c2nonc2C)ccc1O	-0.2	-0.5	-0.4	0.8	0.0	6.5	/	/	/	/
Cn1ncc(Cl)c1C(=O)Nc1ccc2c(c1)CCC2	1.3*	6.8*	5.8*	4.2	1.0	10.1	5.3*	2.5	0.5	5.7*
COc1cccc(NC(=O)N2CCCCCC2)c1	-0.6	7.7*	4.6*	2.9	0.9	5.2	5.7*	4.0*	0.0	1.4
